# From PubChem BioAssay AID651871 (Sanford-Burnham Center for Chemical Genomics, 2012)
# “And” between values parts separate entries of the source, which are not always exact repeats. Equal values may be shown once.
# Tested on: HL-1
# Assay: protection of cardiomyocytes from stress damage, SAR follow-up, cell-based, panel, H9c2 and HL-1, ATP luminescence, set 2 (AID 651871);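 also: cells exposed to stressor for 2 h before ATP readout; reference of the scale not given here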
# Settings: H9c2/HL-1 cardiomyocytes, 2-deoxyglucose stress, with 2-deoxyglucose, run 3, at 79 µM (top of the series)
row,SMILES,activity (protection/inhibition)
1,CCOC(=O)c1cccc(NC(=O)CNC(=O)c2cc(-c3cc(OC)c(OC)c(OC)c3)nc3ccccc23)c1,95.7%
2,COc1ccc2c(c1OC)C(=O)N1c3ccccc3C(=O)N(Cc3cccc(Cl)c3Cl)C21 (stereo not drawn),35.1% and -7.14%
3,COc1ccc2nc(-c3cc(OC)c(OC)c(OC)c3)cc(C(=O)NCC(=O)Nc3ccc(C(C)=O)cc3)c2c1,38.8%
